Assay outcomes as filed in PubChem BioAssay.
SENP6 inh – SENP6 protease inhibitors, primary screen, biochemical, luminescence, uHTS; Recombinant SENP6 catalytic domain, aminoluciferin luminescence; 330,000 tested, 1.8% active; inhibition, % at 10 µM;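 active = inhibition above about 50% at the single tested dose, limit read from the data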;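 also: plate controls were DMSO wells with enzyme for no effect and DMSO wells lacking enzyme for full effect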
SENP8 block-1 – human SENP8 protease inhibitors, primary screen, biochemical, fluorescence, Nedd8 protein substrate, uHTS | Sentrin-specific protease 8 (Homo sapiens), Q96LD8 | recombinant SENP8 | inhibition, % at 20 µM | 360,000 tested, 0.64% active | AID 602440, 2012; in the data active = inhibition mostly above about 40%, no sharp cut-off; inactive = mostly below about 27%
Target sequence (Q96LD8 whole entry, looked up): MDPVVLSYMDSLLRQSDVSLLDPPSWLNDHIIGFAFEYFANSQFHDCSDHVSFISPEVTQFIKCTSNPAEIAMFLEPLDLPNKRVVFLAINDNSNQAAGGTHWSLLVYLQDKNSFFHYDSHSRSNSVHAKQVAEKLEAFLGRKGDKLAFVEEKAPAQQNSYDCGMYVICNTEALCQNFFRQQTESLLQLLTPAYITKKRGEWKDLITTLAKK
SENP7 block – SENP7 protease inhibitors, primary screen, biochemical, luminescence, uHTS. inhibition, % at 5 µM. 330,000 tested, 1.5% active. Sentrin-specific protease 7 (Homo sapiens), Q9BQF6. recombinant SENP7, Z-RLRGG-aminoluciferin luminescence, 40 min;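 active = inhibition above about 50% at the single test dose, limit read from the data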;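 also: plate controls were DMSO with enzyme for no effect and no enzyme buffer wells for full effect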
Target sequence (Q9BQF6 706-1050 limits assumed): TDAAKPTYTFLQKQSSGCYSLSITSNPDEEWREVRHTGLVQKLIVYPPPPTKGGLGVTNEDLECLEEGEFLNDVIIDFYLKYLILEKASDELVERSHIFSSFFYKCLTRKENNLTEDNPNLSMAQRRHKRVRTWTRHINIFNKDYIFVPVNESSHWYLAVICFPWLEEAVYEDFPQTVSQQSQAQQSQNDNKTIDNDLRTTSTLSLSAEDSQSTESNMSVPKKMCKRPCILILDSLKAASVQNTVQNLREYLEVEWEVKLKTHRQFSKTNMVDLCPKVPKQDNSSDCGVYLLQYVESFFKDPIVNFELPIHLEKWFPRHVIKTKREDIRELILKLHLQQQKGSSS
SENP8 block-2 – SENP8 protease inhibitors, primary screen, biochemical, luminescence | inhibition, % at 10 µM | 330,000 tested, 1.2% active | Sentrin-specific protease 8 (Homo sapiens), Q96LD8 | purified SENP8, Z-RLRGG-aminoluciferin cleavage; in the data active = inhibition above about 50%
Platelet DG rel – inhibitors of platelet dense granule secretion, primary screen, cell-based, MLPCN, human platelets; human platelet-rich plasma, SFLLRN dense granule ATP release, luminescence; inhibition, %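 (compounds screened at 7.5 µM in platelet-rich plasma)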; 300,000 tested, 0.22% active; AID 1663, 2009;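 active = mean replicate score, as percent of positive control, at or above 50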
An asterisk follows results filed as active; i = inactive; . = no result shown. A selection: hits, their analogues and other compounds. The true share with any hit is near 2.4%.

SMILES | SENP6 inh | SENP8 block-1 | SENP7 block | SENP8 block-2 | Platelet DG rel
CC(C)(C)C(Cn1ccnc1)NC(=O)c1ccc2nc(C3CC3)oc2c1 (stereo not given) | -7 | -3 | 12 | -10 | 58*
CN1C=CC=C/C1=C1\SC(=S)N(CC(=O)O)C1=O | 15 | 16 | -4 | -4 | 5
O=C(N/N=C1\CCc2ccccc21)c1ccccc1O | 71* | -13 | 78* | 58* | 5
O=c1cc(-c2ccccc2Cl)oc2cc(O)cc(O)c12 | 17 | 8 | 0 | -4 | -1
Cc1cnc(NC(=O)c2ccc(OCC3CCCO3)cc2)s1 (stereo not given) | -24 | -76 | 37 | 10 | 8
Cc1cc(/C=C2\C(=O)NN(c3ccccc3)C2=O)c(C)n1-c1ccccc1O | 8 | 53* | 34 | 19 | 9
CC(=O)c1ccc(NC(=O)CSc2nnc(-c3ccco3)c(-c3ccco3)n2)cc1 | 2 | 45* | 17 | 9 | 2
COc1ccc(OC)c(Nc2nc(-c3sc(NC(=O)c4ccccc4)nc3C)cs2)c1 | 67* | . | 53* | 52* | 0
COc1cc(NS(=O)(=O)c2ccc(C)cc2)c2c(c1N)C(=O)c1ccccc1C2=O | . | 41* | . | . | .
O=C(NCc1ccccc1)c1cccc(COc2ccc3c(c2)CCC3)c1 | 25 | -1 | -1 | 7 | 9
O=C(Nc1ccccc1)Nc1ccc(-n2ccc(C(F)(F)F)n2)cc1 | 71* | 8 | 58* | 57* | 15
COc1ccccc1CNS(=O)(=O)CCNCc1ccco1 | . | 5 | . | . | .
CCN(CC)c1ccc(NC(=O)CSc2ccsc2[N+](=O)[O-])c(C)c1 | 7 | 46* | 6 | 3 | 5
CN1C(=S)SC(N(O)C(=O)Nc2cccc3ccccc23)C1(C)C (stereo not given) | 57* | -433 | 26 | 23 | 5
COc1ccc(NS(=O)(=O)c2cccc(C(=O)NCc3ccccn3)c2)cc1 | 2 | -83 | -2 | 2 | -19
COc1c(OC)c(O)c2c(=O)cc(-c3c(O)cccc3O)oc2c1OC | -14 | 27 | 2 | -2 | -1
O=C(N=Nc1c(O)[nH]c2ccccc12)Nc1ccccc1 | . | 15 | . | . | .
CC(=O)c1ccc(NC(=S)Nc2cccc3cnccc23)cc1 | 87* | -318 | 61* | 92* | -3
CC(C)[C@H](NC(=O)OCc1ccccc1)C(=O)OCc1cc(=O)oc2cc(O)ccc12 | -17 | -403 | -6 | -6 | -3
Cc1ccc2nc(-c3ccc(NC(=O)CSc4nccc(=O)[nH]4)cc3)sc2c1 | 81* | -362 | 69* | 8 | 2
CC1C(=O)N(Cc2cn(CCC3OCCCO3)nn2)CCS(=O)(=O)N1Cc1ccc(-c2ccc(Cl)nc2)cc1 (stereo not given) | . | 4 | . | . | .
O=C(COC(=O)c1ccc[nH]c1=O)c1ccc(Cl)s1 | -16 | 14 | -14 | -11 | -1
Cc1ccc2nc(N3C(=O)C(O)=C(C(=O)c4cc5ccccc5o4)C3c3cccs3)sc2c1 (stereo not given) | 88* | -85 | 78* | 68* | 1
Cc1c(N2C(=O)/C(=C3/C(=O)N(C)c4ccccc43)SC2=S)c(=O)n(-c2ccccc2)n1C | 11 | 14 | -7 | 3 | -3
O=C(NCCc1ccccc1Cl)C1CC(=O)N(C2CCCCC2)C1 (stereo not given) | 4 | 4 | 1 | 4 | 2
SMILES | SENP6 inh | SENP8 block-1 | SENP7 block | SENP8 block-2 | Platelet DG rel
CCNc1ccc2noc3c2c1C(=O)c1ccccc1-3 | -11 | 42* | -14 | 6 | 8
COc1ccc(/C=C2\SC(=S)N(CC(=O)OCC(=O)Nc3cc(Cl)cc(Cl)c3)C2=O)cc1 | -15 | 23 | 9 | -1 | 5
Cc1nc(-c2ccc(Br)cc2)ccc1C(=O)O | 75* | 14 | 20 | 30 | 2
NC(=O)CC(NC(=O)c1ccccc1)c1ccc(NCc2ccc(F)c(F)c2)c([N+](=O)[O-])c1 (stereo not given) | -13 | 23 | -3 | 4 | -10
Cc1cccc(-c2cc3nc(C)cc(C)n3n2)c1 | -3 | -315 | 78* | 54* | 5
O=C1c2ccccc2C(=O)N1/N=C/c1ccc(O)c(O)c1O | . | 83* | . | . | 18
CC1OC2CC(=O)OC2C2=C1C(=O)c1c(O)cccc1C2=O (stereo not given) | . | 99* | . | . | .
COc1ccc(C(=O)NCc2nnc(SCC(=O)N3CCC(C)CC3)o2)cc1 | 0 | 12 | 2 | 2 | -1
Cc1c(Br)c([N+](=O)[O-])nn1CC(=O)N(C)Cc1ccccc1 | -11 | 9 | 5 | -1 | 34
Cn1cccc1/C=C1\SC(=S)N(NC(=O)c2ccc(F)cc2)C1=O | 1 | 52* | -4 | 7 | .
COC1=C(C)C(=O)C2=C(C1=O)C1C3CC4=C(C(=O)C(OC)=C(C)C4=O)C(CNC(=O)C(C)=O)N3C(C#N)C(C2)N1C (stereo not given) | . | 55* | . | . | .
Cc1ccc2nc(N3C(=O)C(O)=C(C(=O)c4ccc(C)o4)C3c3ccco3)sc2c1 (stereo not given) | 78* | -132 | 76* | 64* | .
O=[N+]([O-])c1ccc(N/N=C/c2cccc(O)c2O)c(S(=O)(=O)N2CCOCC2)c1 | -1 | 7 | 13 | 8 | -4
COC(=O)c1sccc1NC(=O)/C=C/c1ccc(Cl)cc1 | 74* | -40 | 95* | 58* | -26
OC1(Cc2cc(-c3ccccc3)no2)CCN(CCCc2ccccc2)CC1 | 18 | -2 | -4 | -8 | -8
COc1ccc(CN2CCN(C(=O)c3cc(-c4cccnc4)nc4ccc(Cl)cc34)CC2)c(OC)c1OC | -14 | 2 | 7 | 0 | -5
O/C=c1\ccc2cccc3nc(C(F)(F)F)nc1c23 | 15 | 46* | 3 | 15 | 3
O=C1/C(=C\c2cccc([N+](=O)[O-])c2O)SC(=S)N1Cc1ccccc1 | . | 25 | . | . | 13
COc1ccc(NC(=O)c2cc(S(=O)(=O)N3CCc4ccccc43)cn2C)cc1 | -6 | 10 | 17 | -5 | 98*
Cc1cccc(C(=O)OCC(=O)N2CCCCCC2)c1O | 6 | -11 | 16 | 14 | .
CCOC(=O)N1CCC(Nc2c(-c3ccc(C)c(C)c3)c(=O)c2=O)CC1 | 5 | 47* | 4 | 1 | 5
COc1cc(Cl)c(NS(=O)(=O)c2ccc(-c3ccc(=O)[nH]n3)o2)c(OC)c1 | 9 | 6 | -10 | 1 | 19
O=C(Nc1nc2cc3c(cc2s1)OCCO3)c1cccs1 | 96* | -385 | 98* | 94* | 31
COc1ccccc1NC(=O)NC1(C(=O)N2CCCCCC2)CCCCC1 | -12 | 20 | -5 | -9 | 53*
CCN(CC)CCNc1cccc2sc3ccccc3c(=O)c12 | . | 44* | . | . | .
CCC(Cc1ccccc1)NS(=O)(=O)c1c(C)nc2sccn2c1=O (stereo not given) | -8 | -233 | -5 | -5 | 58*
